Results taken from PubChem BioAssay (NCATS).
Inconclusive results are not listed. Activity calls are given as the source filed them. Unless noted, the call rests on the fitted dose curve; in most records, active means well fitted curve in the direction sought with a large enough effect; inconclusive means small, poorly fitted or top-dose-only effect, or another doubt; inactive means no such curve, though single readings can be large; an effect the other way counts as inactive or inconclusive.

Columns and labels:
[1] = Cell Viability - Jurkat (AID 426;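 active means dose-dependent loss of cell ATP signal giving a full or clear fitted curve, ranked by lower potency value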; further: potency means the concentration at half of the fitted maximal effect); details: qHTS
How it was run: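 qHTS, 1536-well; Jurkat E6-1, 5000 cells/well, complete medium; cpd 40 hr, 37 °C; CellTiter-Glo 20 min RT; luminescence. AC50 by Hill fit.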

[2] = Cell Viability - NIH 3T3 (AID 541); details: NIH 3T3 cell viability, qHTS; activity change, negative = cytotoxicity: at 92.2 µM (top of the series);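 further: plate controls were DMSO alone for no effect and tamoxifen positive control for full effect; nearly all actives have a fitted effect of over 25% in size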
How it was run: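 Luminescent ATP signal (CellTiter-Glo) served as the viability read-out after NIH 3T3 cells were exposed to compounds over a concentration range for 40 hr at 37 °C. Hill-equation modelling of concentration-response data gave AC50.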

[3] = Cell Viability - Mesenchymal (AID 546); details: mesenchymal cells viability, qHTS; series mostly up to 91.7 µM;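 further: cells exposed to compound for 40 hours before reading; 0% = DMSO only and -100% = 100 µM tamoxifen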
How it was run: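 Normal human renal glomerulus-derived kidney mesenchymal cells, 1000 per well in complete medium, were treated with compounds for 40 hr at 37 °C. Viability was read as intracellular ATP by CellTiter-Glo luminescence; AC50 values came from Hill-equation fits of qHTS concentration-response data.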

[4] = Cellular Toxicity (caspase-3) MRC-5 (AID 659); details: MRC-5 cells, luminescence, normalized: DMSO 0%, 10 µM staurosporine 100%; series mostly up to 91.7 µM
How it was run: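 Luminescence from caspase-cleaved aminoluciferin substrate (Caspase-Glo 3/7, 1 hr RT) reports caspase 3/7 activity in MRC-5 lung fibroblasts after 16 hr compound exposure. Normalized to DMSO basal and 10 uM staurosporine as 100%; AC50 from Hill fits.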

[5] = Cellular Toxicity (caspase-3) NIH 3T3 (AID 666); details: NIH 3T3 caspase-3 activation, apoptosis/toxicity; series mostly up to 92.2 µM;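 further: caspase signal read after 16 h compound exposure; 0% = DMSO basal and 100% = 100 µM tamoxifen stimulation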
How it was run: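 Luminescence from aminoluciferin released by caspase-3/7 cleavage of a peptide substrate served as read-out. Mouse fibroblast NIH 3T3 cells were exposed to compounds over a concentration range for 16 hours, and AC50 values came from standard Hill modelling.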

[6] = MultiTox-Fluor Cytotoxicity Assay - LYMP1-002 - Live Cells (AID 955); details: LYMP1-002 lymphoblastoid live-cell protease fluorescence viability; series mostly up to 46.1 µM; further: on the % scale 0 is the no-effect control and ±100 the full control effect
How it was run: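 Read-out is live-cell protease activity (cell-permeant GF-AFC substrate, fluorescence Ex/Em=405/510), where a decrease indicates acute toxicity. Human lymphoblastoid cells were treated 16 hours at 37 C in a concentration series, and AC50 values came from standard Hill modelling.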

[7] = Cell Viability - LYMP1-003 - Assay at 24 hr (AID 963); details: LYMP1-003 lymphoblastoid cell viability; series mostly up to 92.2 µM;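 further: plate controls were DMSO only for no effect and tetraoctylammonium bromide positive control for full effect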
How it was run: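 Cells seeded at 2500/well, 5 hr at 37 C; compounds added; 24 hr at 37 C; CellTiter-Glo added, 30 min room temperature; luminescence read. Decrease in ATP taken as cytotoxicity, AC50 from Hill modelling.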

[8] = Cell Viability - LYMP2-015 (AID 971); details: LYMP2-015 lymphoblastoid cell viability; series mostly up to 92.2 µM;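 further: 0% = DMSO only and full effect = 92 µM tetraoctylammonium bromide; nearly all actives have a fitted effect of over 55% in size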
How it was run: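 Luminescent ATP read-out (CellTiter-Glo) served as the viability measure after lymphoblastoid cells were exposed to compounds for 24 hours at 37 C. Concentration-response data were fitted with the Hill equation to give AC50.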

[9] = Cell Viability - LYMP2-016 (AID 984); details: LYMP2-016 lymphoblastoid cell viability, qHTS; series mostly up to 92.2 µM; further: on the % scale 0 is the no-effect control and ±100 the full control effect; nearly all actives have a fitted effect of over 55% in size
How it was run: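 Cells were seeded at 2500 per well and rested 5 hr before a 24 hr compound exposure at 37 C. Viability was then gauged as cellular ATP by luciferase luminescence, with AC50 values fitted to the Hill equation.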

[10] = Cell Viability - LYMP2-024 (AID 988); details: LYMP2-024 lymphoblastoid cell viability; series mostly up to 92.2 µM;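 further: plate controls were DMSO only for no effect and 92 µM tetraoctylammonium bromide for full effect; nearly all actives have a fitted effect of over 60% in size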
How it was run: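 Steps: seed 2500 cells/well, 5 hr 37 C; add compound, 24 hr 37 C; add CellTiter-Glo, 30 min room temperature; read luminescence. AC50 derived by Hill modelling of concentration-dependent ATP loss.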

[11] = Cell Viability - LYMP1-002 - Assay at 24 hr (AID 993); details: LYMP1-002 lymphoblastoid cells viability; series mostly up to 92.2 µM; further: on the % scale 0 is the no-effect control and ±100 the full control effect
How it was run: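 Cells plated 2500/well, 5 hr 37 C; compounds added, 24 hr 37 C; CellTiter-Glo added, 30 min RT; luminescence read. Tetraoctylammonium bromide positive control. Hill-equation AC50.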

[12] = biological target: Vitamin D3 receptor (Homo sapiens) (UniProt P11473); assay: qHTS assay for small molecule agonists of vitamin D receptor signaling (AID 588543; calls by dose curve;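 further: 0% = DMSO basal and 100% = reference agonist control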); details: HEK293T VDR-UAS-bla, beta-lactamase ratio, 16 h; series mostly up to 76.8 µM
How it was run: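 Reporter cells (HEK293T, VDR-UAS-bla) were seeded in medium with 2% charcoal-stripped serum and incubated 5 h, then compounds in concentration series were added for 16 h at 37 °C. Stimulation was scaled between DMSO basal and 50 nM 1α,25-dihydroxyvitamin D3.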

[13] = biological target: Peroxisome proliferator-activated receptor alpha (Homo sapiens) (UniProt Q07869); assay: qHTS assay for small molecule agonists of the peroxisome proliferator-activated receptor alpha (PPARalpha) signaling pathway (AID 651778); details: PathHunter PPARalpha complementation, chemiluminescence, 6 h; stronger effect = higher value; further: % of control where 0% means no effect
How it was run: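 Cells plated at 2,000/well and held overnight at 37 C, 5% CO2, then compound added by pin tool for 6 hr; after PathHunter detection reagent and 60 min at room temperature, chemiluminescence from enzyme complementation was read.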

[14] = biological target: Nuclear receptor ROR-gamma (Homo sapiens) (UniProt P51449); assay: qHTS assay for small molecule antagonists of the retinoid-related orphan receptor gamma (ROR-gamma) signaling pathway (AID 651802); details: ROR-gamma antagonist cell reporter assay; series mostly up to 92.2 µM;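 further: luciferase reporter luminescence driven by ROR response element; on the % scale 0 is the no-effect control and ±100 the full control effect; nearly all actives have a fitted effect of over 60% in size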
How it was run: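 CHO, TET-inducible ROR + RORE-LUC reporter, 1536-well qHTS. Compound pinned, doxycycline added, 16hr 37C/5% CO2. ONE-Glo, 30 min RT, luminescence; signal drop scored as antagonism.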

[15] = qHTS assay for small molecule antagonists of the retinoid-related orphan receptor gamma (ROR-gamma) signaling pathway - cell viability counter screen (AID 720652; active means well fitted curve in the direction sought with a large enough effect in the repeat runs; an effect the other way counts as inactive or inconclusive;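 further: compound exposure lasted 16 hr before ATP read; on the % scale 0 is the no-effect control and ±100 the full control effect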); details: RORgamma reporter cell line viability counter screen; series mostly up to 92.2 µM
How it was run: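 Luminescence from CellTiter-Glo after 30 min at room temperature reported cellular ATP as the cytotoxicity measure. Cells were the CHO reporter line with doxycycline-induced ROR-gamma expression, exposed to compound for 16 hr at 37 C.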

[16] = qHTS assay for small molecule agonists of the antioxidant response element (ARE) signaling pathway measured by Nrf2-dependant transcriptional activity - cell viability counter screen (AID 720653; active means well fitted curve in the direction sought with a large enough effect in the repeat runs; an effect the other way counts as inactive or inconclusive; further: on the % scale 0 is the no-effect control and ±100 the full control effect); details: ARE-bla HepG2 viability, CellTiter-Glo ATP luminescence, 16 h; stronger effect = lower value
How it was run: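 ARE-bla HepG2 cells (2,000/well) rested 5 hrs at 37C/5% CO2, then exposed to compounds in DMSO for 16 hrs. Viability was read in the same wells as intracellular ATP by luminescence, 30 min at room temperature after reagent addition.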

[17] = biological target: Nuclear receptor subfamily 1 group I member 2 (Rattus norvegicus) (UniProt Q9R1A7); assay: qHTS assay for small molecule activators of the rat pregnane X receptor (rPXR) signaling pathway (AID 651751; call rule not given here; further: 0% is about no effect); details: rPXR reporter cells, luciferase (One-Glo), 24 h
[18] = MultiTox-Fluor Cytotoxicity Assay - LYMP1-001 - Dead Cells (AID 946); details: LYMP1-001 lymphoblastoid cells, dead-cell protease fluorescence; series mostly up to 92.2 µM;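 further: 0% = DMSO and 100% = tetraoctylammonium bromide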
How it was run: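 Seed 2500 LYMP1-001 cells/well, incubate 5 hr at 37 C; add compound, 16 hr at 37 C; add MultiTox-Fluor reagent, 60 min RT; read dead-cell fluorescence Ex/Em=485/520. Normalize to DMSO and 15 uM tetraoctylammonium bromide.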

[19] = qHTS assay for small molecule disruptors of the mitochondrial membrane potential - 5 hr assay (AID 651755; calls by dose curve; further: on the % scale 0 is the no-effect control and ±100 the full control effect; nearly all actives have a fitted effect of over 40% in size); details: JC-1-type ratio dye; series mostly up to 92.2 µM
How it was run: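 HepG2 cells, attached overnight at 37C, were exposed to compound or DMSO for 5 hr at 37C, 5% CO2. Mito-MPS dye was then added for 30 min, and fluorescence read at 490/535 nm (monomers) and 540/590 nm (aggregates).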

[20] = qHTS assay for cell viability of the p53RE-bla HCT-116 cell line (AID 743292); details: p53RE-bla HCT-116 viability, ATP luminescence, 16 h; series mostly up to 95 µM; further: on the % scale 0 is the no-effect control and ±100 the full control effect; nearly all actives have a fitted effect of over 55% in size
How it was run: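 ATP-based luminescence, 16 h compound exposure at 37 C, p53RE-bla HCT-116 cells at 4,000/well.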

Nuclear receptor ROR-gamma (Homo sapiens), sequence (P51449 whole entry, looked up): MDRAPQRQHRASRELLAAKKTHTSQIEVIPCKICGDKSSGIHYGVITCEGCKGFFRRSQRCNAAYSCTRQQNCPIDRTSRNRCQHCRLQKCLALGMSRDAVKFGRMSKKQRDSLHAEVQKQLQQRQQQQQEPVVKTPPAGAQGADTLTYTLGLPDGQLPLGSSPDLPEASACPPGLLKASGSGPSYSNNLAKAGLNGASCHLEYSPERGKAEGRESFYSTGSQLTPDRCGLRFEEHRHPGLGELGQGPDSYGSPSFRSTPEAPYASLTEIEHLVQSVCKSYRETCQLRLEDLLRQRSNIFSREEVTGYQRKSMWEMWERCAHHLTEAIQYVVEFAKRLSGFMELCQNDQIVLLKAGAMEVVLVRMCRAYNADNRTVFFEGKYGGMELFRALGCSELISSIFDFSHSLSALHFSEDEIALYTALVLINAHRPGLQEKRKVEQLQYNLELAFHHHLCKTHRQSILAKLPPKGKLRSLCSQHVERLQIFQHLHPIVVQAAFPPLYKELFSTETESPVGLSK
Peroxisome proliferator-activated receptor alpha (Homo sapiens), sequence (Q07869 whole entry, looked up): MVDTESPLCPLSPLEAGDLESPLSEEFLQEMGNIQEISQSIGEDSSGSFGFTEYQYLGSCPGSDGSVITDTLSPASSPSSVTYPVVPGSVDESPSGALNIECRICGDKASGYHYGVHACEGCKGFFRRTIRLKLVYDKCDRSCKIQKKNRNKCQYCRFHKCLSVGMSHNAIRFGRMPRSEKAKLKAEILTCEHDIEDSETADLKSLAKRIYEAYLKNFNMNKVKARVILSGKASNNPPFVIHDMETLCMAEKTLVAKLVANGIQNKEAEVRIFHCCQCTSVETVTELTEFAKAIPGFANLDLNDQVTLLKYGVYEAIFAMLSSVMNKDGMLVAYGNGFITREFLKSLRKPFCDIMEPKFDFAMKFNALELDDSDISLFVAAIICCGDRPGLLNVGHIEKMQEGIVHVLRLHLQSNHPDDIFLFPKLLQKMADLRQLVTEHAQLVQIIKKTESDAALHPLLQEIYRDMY
Vitamin D3 receptor (Homo sapiens), sequence (P11473 whole entry, looked up): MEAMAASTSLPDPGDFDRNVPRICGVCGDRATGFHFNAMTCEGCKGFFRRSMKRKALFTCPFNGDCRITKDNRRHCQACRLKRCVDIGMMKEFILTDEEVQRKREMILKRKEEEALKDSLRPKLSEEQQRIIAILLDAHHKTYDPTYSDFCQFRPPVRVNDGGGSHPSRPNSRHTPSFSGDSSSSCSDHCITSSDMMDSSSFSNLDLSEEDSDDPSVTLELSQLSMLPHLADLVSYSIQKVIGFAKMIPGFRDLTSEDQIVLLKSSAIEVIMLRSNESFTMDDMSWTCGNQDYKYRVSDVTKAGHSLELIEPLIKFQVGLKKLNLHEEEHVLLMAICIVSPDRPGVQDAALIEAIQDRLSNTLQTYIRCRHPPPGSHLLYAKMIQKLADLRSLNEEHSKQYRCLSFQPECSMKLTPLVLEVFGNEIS
Nuclear receptor subfamily 1 group I member 2 (Rattus norvegicus), sequence (Q9R1A7 whole entry, looked up): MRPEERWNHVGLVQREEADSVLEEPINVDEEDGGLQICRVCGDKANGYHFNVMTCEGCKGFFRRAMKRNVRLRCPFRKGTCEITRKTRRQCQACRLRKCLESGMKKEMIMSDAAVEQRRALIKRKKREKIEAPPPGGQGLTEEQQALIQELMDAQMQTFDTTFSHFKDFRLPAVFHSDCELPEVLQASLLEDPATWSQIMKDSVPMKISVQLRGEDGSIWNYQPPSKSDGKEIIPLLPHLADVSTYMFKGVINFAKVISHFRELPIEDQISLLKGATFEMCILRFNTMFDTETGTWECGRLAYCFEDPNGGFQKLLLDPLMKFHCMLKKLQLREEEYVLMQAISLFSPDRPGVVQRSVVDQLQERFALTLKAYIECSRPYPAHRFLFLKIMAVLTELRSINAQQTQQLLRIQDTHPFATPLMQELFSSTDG

COc1ccc(C=O)cc1
inactive: Potency [1] > 92 µM | Potency [2] | Potency [3] | outcome [4] | Potency [5] | outcome [6] | outcome [7] | Potency [8] | Potency [9] | Potency [10] | Potency [11] | outcome [12] | max response [13] 2.57% | Potency [14] | Potency [15] | max response [16] 7.96% | max response [17] 2.55%

CC(C)CON=O
inactive: Potency [1] > 92 µM | Potency [2] | Potency [3] | outcome [4] | Potency [5] | outcome [18] | outcome [6] | outcome [7] | Potency [8] | Potency [9] | Potency [11] | outcome [12] | Potency [19] | max response [17] 4.86%

Cc1coc2c1CCC(C)C2 (stereo not given)
inactive: Potency [1] > 92 µM | Potency [2] | outcome [4] | Potency [5] | outcome [18] | outcome [6] | outcome [7] | Potency [8] | Potency [9] | outcome [12] | Potency [19] | Potency [14] | Potency [15] | max response [16] -1.7% | Potency [20]

ClCC(Br)CBr (stereo not given)
inactive: Potency [1] > 92 µM | Potency [2] | Potency [3] | outcome [4] | outcome [18] | outcome [6] | outcome [7] | Potency [8] | Potency [9] | Potency [11] | outcome [12] | Potency [19] | max response [13] -1.61% | Potency [14] | Potency [15] | max response [16] 3.72% | Potency [20] | max response [17] 0.571%

O=[N+]([O-])CCO
inactive: Potency [1] > 92 µM | Potency [2] | Potency [3] | outcome [4] | Potency [5] | outcome [18] | outcome [6] | outcome [7] | Potency [8] | Potency [9] | Potency [10] | Potency [11] | max response [13] -2.47% | Potency [14] | Potency [15] | max response [16] -2% | Potency [20] | max response [17] 2.92%

ClCCCCl
inactive: Potency [1] > 92 µM | Potency [2] | Potency [3] | outcome [4] | Potency [5] | outcome [18] | outcome [6] | outcome [7] | Potency [9] | Potency [10] | Potency [11] | outcome [12] | Potency [19] | max response [13] -2.57% | Potency [14] | Potency [15] | max response [16] 1.55% | max response [17] -3.7%

CCCCOC(=O)c1ccccc1N
inactive: Potency [1] > 92 µM | Potency [2] | Potency [5] | outcome [18] | outcome [7] | Potency [9] | Potency [10] | Potency [11] | outcome [12] | Potency [19] | Potency [14] | Potency [15] | max response [16] 4.85% | Potency [20] | max response [17] -1.8%
